This passage reports growth results from PubChem BioAssay (NCI).

Compounds without any hit were thinned out: in the full panel of roughly 83,000, 20% have a hit.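 Results are percent growth after 48 hours of single-concentration exposure. 100 means growth as in untreated cells, lower positive values show inhibition; negative values down to -100 show cell death.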 Values without a mark were called inactive. The source made the active and inactive calls. How the source made its calls: active means growth percent below 10; inactive means the rest.

Test systems include SK-MEL-2 melanoma; SN12C renal; UO-31 renal; TK-10 renal; ACHN renal; CAKI-1 renal; A498 renal; MOLT-4 leukemia; SR leukemia; RPMI-8226 leukemia; OVCAR-8 ovarian; OVCAR-5 ovarian; OVCAR-4 ovarian; SK-OV-3 ovarian; IGROV1 ovarian; OVCAR-3 ovarian; HS 578T breast; NCI/ADR-RES ovarian; EKVX NSCLC; CCRF-CEM leukemia.
Assay in all cases: NCI-60 one-dose screen, 48 h (100 = growth as untreated, 0 = no growth, -100 = all killed)
Conditions in all cases: 10 µM unless noted

On to `Cc1cccc2nc3ccccc3c(Nc3ccc(NS(C)(=O)=O)cc3)c12`, for which the growth in the assay with SK-MEL-2 melanoma is 112%; with SN12C renal, 38.9%; with UO-31 renal it was 21.6%; with TK-10 renal, 78.6%; in the assay with ACHN renal, -27.1% (active); with CAKI-1 renal, 23.4%. The growth with A498 renal was 45.3%; with MOLT-4 leukemia, -0.487% (active); in the assay with SR leukemia, -3.06% (active); with RPMI-8226 leukemia it was 52.3%; in the assay with OVCAR-8 ovarian it was 39.8%; in the assay with OVCAR-5 ovarian, 62.1%. The growth was 77.5% with OVCAR-4 ovarian; 41% with SK-OV-3 ovarian; 43.1% in the assay on IGROV1 ovarian; 74.3% with OVCAR-3 ovarian; 87.8% with HS 578T breast; 80.8% in the assay on NCI/ADR-RES ovarian.

Consider `N=C(N)c1ccc(-c2ccc(-c3cccs3)s2)cc1F`, for which the growth was -80.2% (active) with SK-MEL-2 melanoma; -65.3% (active) in the assay with SN12C renal; -89.7% (active) with UO-31 renal; -94.3% (active) in the assay on TK-10 renal; -84.5% (active) in the assay on ACHN renal; -72.6% (active) in the assay with CAKI-1 renal. Besides, the growth was -92.7% (active) with A498 renal; -55.5% (active) in the assay with MOLT-4 leukemia; -23.8% (active) in the assay on SR leukemia; -48.1% (active) in the assay on RPMI-8226 leukemia; -44.4% (active) in the assay with OVCAR-8 ovarian; -83.6% (active) with OVCAR-5 ovarian. Also, the growth with OVCAR-4 ovarian is -59.1% (active); with SK-OV-3 ovarian, -100% (active); in the assay on IGROV1 ovarian it was -70.6% (active); with OVCAR-3 ovarian, -77.2% (active); with HS 578T breast, -28.1% (active); in the assay with NCI/ADR-RES ovarian, -57.4% (active).

Take `O=[N+]([O-])c1ccc(Sc2nc(Cl)nc(NC3CCCC3)n2)cc1`: the growth with SK-MEL-2 melanoma is -91.7% [100 µM] (active); in the assay on UO-31 renal, -83.7% [100 µM] (active); in the assay on TK-10 renal, -96.7% [100 µM] (active); with ACHN renal, -100% [100 µM] (active); in the assay with CAKI-1 renal it was -91.4% [100 µM] (active); with A498 renal, -94.2% [100 µM] (active). The growth was -30.1% [100 µM] (active) with MOLT-4 leukemia; -28.3% [100 µM] (active) in the assay on SR leukemia; -7.18% [100 µM] (active) in the assay with RPMI-8226 leukemia; -90.5% [100 µM] (active) with OVCAR-5 ovarian; -100% [100 µM] (active) in the assay on OVCAR-4 ovarian; -100% [100 µM] (active) in the assay on SK-OV-3 ovarian. The growth with IGROV1 ovarian was -67.8% [100 µM] (active); in the assay on OVCAR-3 ovarian it was -100% [100 µM] (active); in the assay on HS 578T breast, 11.7% [100 µM]; in the assay on NCI/ADR-RES ovarian, -49.1% [100 µM] (active).

For the compound `CCCCCCCCCCCCCC`, the growth with EKVX NSCLC is 95.2%; in the assay with UO-31 renal, 98.6%; in the assay with ACHN renal it was 111%; in the assay with CAKI-1 renal, 98.9%; in the assay on CCRF-CEM leukemia, 90.4%; in the assay with MOLT-4 leukemia it was 111%. For the same compound, the growth in the assay with RPMI-8226 leukemia was 103%; in the assay on OVCAR-5 ovarian, 108%; in the assay on OVCAR-4 ovarian it was 103%; with SK-OV-3 ovarian, 104%; with IGROV1 ovarian, 117%; in the assay on OVCAR-3 ovarian, 122%. Further, the growth with HS 578T breast was 106%; in the assay with NCI/ADR-RES ovarian, 96.9%.

As to `Cc1nn(-c2ccccc2)c2nc3c(nc12)C1=NCCN1C(c1ccc(Cl)cc1)N3` (stereo not given), the growth in the assay with SK-MEL-2 melanoma was 79.5%; with SN12C renal, 89.5%; in the assay on TK-10 renal it was 94.4%; in the assay with ACHN renal, 87.3%; in the assay with CAKI-1 renal, 82.6%; in the assay on A498 renal, 85.6%. Moreover, the growth with MOLT-4 leukemia is 47.3%; in the assay on SR leukemia it was 6.3% (active); with RPMI-8226 leukemia, 45.6%; with OVCAR-8 ovarian, 87.5%; in the assay on OVCAR-5 ovarian, 91%; with OVCAR-4 ovarian, 80.3%. For the same compound, the growth is 104% in the assay with SK-OV-3 ovarian; 88.8% in the assay on IGROV1 ovarian; 95.4% with OVCAR-3 ovarian; 60.7% with HS 578T breast; 98.6% with NCI/ADR-RES ovarian.

Turning to `Cc1cc2nc(CN)[nH]c2cc1C`, the growth is 110% with SK-MEL-2 melanoma; 111% with SN12C renal; 101% in the assay with UO-31 renal; 104% in the assay with TK-10 renal; 112% in the assay on ACHN renal; 108% in the assay with CAKI-1 renal. The growth in the assay on A498 renal is 98.7%; in the assay with MOLT-4 leukemia, 102%; in the assay with SR leukemia it was 97.2%; in the assay on RPMI-8226 leukemia it was 96.5%; in the assay on OVCAR-8 ovarian, 106%; in the assay with OVCAR-5 ovarian, 112%. The growth in the assay on OVCAR-4 ovarian was 112%; in the assay on SK-OV-3 ovarian, 104%; in the assay with IGROV1 ovarian, 111%; in the assay with OVCAR-3 ovarian it was 100%; in the assay with HS 578T breast, 114%; in the assay on NCI/ADR-RES ovarian, 112%.

With `O=C1c2cccc3cccc(c23)C(=O)N1CCCCCCCCCCN1C(=O)c2cccc3cccc(c23)C1=O`, the growth in the assay on SK-MEL-2 melanoma was 93.6%; in the assay on SN12C renal it was 100%; with UO-31 renal it was 99.4%; with TK-10 renal, 121%; with ACHN renal, 96.2%; with CAKI-1 renal, 98%. Moreover, the growth was 105% in the assay on A498 renal; 107% with MOLT-4 leukemia; 96.8% in the assay on SR leukemia; 108% in the assay with RPMI-8226 leukemia; 104% in the assay on OVCAR-8 ovarian; 106% in the assay on OVCAR-5 ovarian. Also, the growth was 95% in the assay on OVCAR-4 ovarian; 105% with SK-OV-3 ovarian; 110% with IGROV1 ovarian; 109% in the assay on OVCAR-3 ovarian; 99.1% in the assay with HS 578T breast; 110% in the assay with NCI/ADR-RES ovarian.

Consider `O=C1OC(/C=C/c2ccccc2)=NC/1=C/c1ccccc1[N+](=O)[O-]`, for which the growth in the assay on SK-MEL-2 melanoma was 94.7%; with SN12C renal, 104%; in the assay with UO-31 renal it was 66.5%; in the assay on TK-10 renal it was 115%; in the assay on ACHN renal, 91.8%; in the assay on CAKI-1 renal, 88.7%. Further, the growth with A498 renal is 121%; with MOLT-4 leukemia, 91.1%; with SR leukemia, 90.8%; in the assay on RPMI-8226 leukemia, 91.9%; in the assay on OVCAR-8 ovarian, 96.8%; in the assay on OVCAR-5 ovarian it was 99.1%. The growth in the assay with OVCAR-4 ovarian was 94.2%; in the assay on SK-OV-3 ovarian, 101%; in the assay with IGROV1 ovarian, 79.6%; with OVCAR-3 ovarian, 98.4%; in the assay on HS 578T breast, 107%; in the assay on NCI/ADR-RES ovarian, 96.4%.

For the compound `CCN(CC)CCCCCCCCNc1c2ccc(Cl)cc2nc2ccc(OC)cc12`, the growth is -12.2% (active) in the assay with EKVX NSCLC; -56.2% (active) in the assay with UO-31 renal; -58% (active) in the assay with ACHN renal; -1.58% (active) in the assay on CAKI-1 renal; -92.5% (active) in the assay on A498 renal; -26.5% (active) with CCRF-CEM leukemia. The growth was -63.6% (active) with SR leukemia; -43.8% (active) with RPMI-8226 leukemia; -24% (active) with OVCAR-5 ovarian; -49.8% (active) with OVCAR-4 ovarian; -29.1% (active) in the assay on SK-OV-3 ovarian; -9.45% (active) with IGROV1 ovarian. In the assay with NCI/ADR-RES ovarian, the growth is -29.8% (active).
